Reference: PubChem BioAssay
A number with no mark means an inactive call. For some assays here: Results with a measured potency or affinity are listed apart. Calls of active or inactive are those of the source. Unless noted, how the calls were made is not given here.

Legend:
[1] = antimalarial activity against Dd2 strain (AID 2302;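 active means growth inhibition above 50% at the single 2 µM test dose, taken to imply half-maximal potency below 2 µM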;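 further: 0% = DMSO untreated growth and 100% = chloroquine plus artemisinin killed control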); details: P. falciparum Dd2 in RBCs, LDH growth readout, 72 h; at 2 µM; stronger effect = higher value
[2] = human hepatoma cell viability loss – ATP luminescence, cytotoxicity control for P. falciparum antimalarial project, primary screen (AID 2303;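 active means inhibition above 50%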;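 further: 0% = DMSO wells and 100% = digitonin-killed cells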); details: HepG2 viability, 24-48 h, at 10 µM, stronger effect = higher value
[3] = molecular target: L-lactate dehydrogenase (Plasmodium falciparum (isolate CDC / Honduras)) (UniProt Q27743); test: PfLDH activity inhibition – cell lysate, 3D7 strain, counter-screen for P. falciparum growth inhibition project (AID 2304);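 further: 0% = vehicle and 100% = reference inhibitor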; details: P. falciparum 3D7 crude extract, LDH APAD/NBT absorbance; at 2 µM; stronger effect = higher value
[4] = inhibition of 3D7 malaria parasite growth – strain 3D7 (AID 2306);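 further: 0% = DMSO wells and 100% = chloroquine plus artemisinin control wells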; details: P. falciparum 3D7 erythrocytic growth, LDH absorbance, 72 h; at 2 µM; stronger effect = higher value
[5] = molecular target: Calcium-dependent protein kinase 1 (Plasmodium falciparum (isolate 3D7)) (UniProt P62344); test: PfCDPK1 kinase inhibitors, biochemical, TCAMS library (AID 1159585; cut-off not given, nearly all actives have IC50 up to about 0.98 µM;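 further: inhibitors leave more ATP so luminescence rises with inhibition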); details: recombinant PfCDPK1, Kinase-Glo ATP depletion luminescence
[6] = molecular target: Plasmodium falciparum protein kinase 6 (PK6, PF3D7_1337100) (UniProt Q8IDW1); test: PfPK6 kinase inhibitors, biochemical, TCAMS library (AID 1159586); details: recombinant PfPK6, Kinase-Glo ATP depletion luminescence
[7] = molecular target: Protein kinase 7 (PK7), Plasmodium falciparum 3D7 (PF3D7_0213400) (UniProt Q7YTF7); test: inhibition of Plasmodium PK7 catalytic activity – biochemical, TCAMS antimalarial set, Kinase-Glo luminescence (AID 1159587); details: recombinant PfPK7, Kinase-Glo ATP depletion luminescence
[8] = molecular target: Calcium-dependent protein kinase 4 (Plasmodium falciparum (isolate 3D7)) (UniProt Q8IBS5); test: PfCDPK4 kinase inhibitors, biochemical, TCAMS library (AID 1159588; cut-off not given, nearly all actives have IC50 up to about 0.91 µM); details: recombinant PfCDPK4, Kinase-Glo ATP depletion luminescence
Calcium-dependent protein kinase 4 (Plasmodium falciparum (isolate 3D7)), sequence (Q8IBS5 whole entry, looked up): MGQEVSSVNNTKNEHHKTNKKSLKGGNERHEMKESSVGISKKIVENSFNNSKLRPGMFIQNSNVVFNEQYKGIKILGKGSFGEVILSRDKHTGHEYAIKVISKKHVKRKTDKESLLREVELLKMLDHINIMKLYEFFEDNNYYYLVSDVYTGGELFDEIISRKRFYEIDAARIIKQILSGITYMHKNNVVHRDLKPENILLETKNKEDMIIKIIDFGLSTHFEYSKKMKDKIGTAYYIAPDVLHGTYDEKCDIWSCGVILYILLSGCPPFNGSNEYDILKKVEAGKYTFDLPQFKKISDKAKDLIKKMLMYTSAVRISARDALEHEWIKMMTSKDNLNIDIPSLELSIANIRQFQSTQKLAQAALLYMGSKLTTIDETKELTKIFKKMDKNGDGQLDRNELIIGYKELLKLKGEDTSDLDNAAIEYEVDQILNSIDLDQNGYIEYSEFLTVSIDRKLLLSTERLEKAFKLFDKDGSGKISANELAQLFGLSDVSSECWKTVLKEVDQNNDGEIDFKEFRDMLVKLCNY

Plasmodium falciparum protein kinase 6 (PK6, PF3D7_1337100), sequence (Q8IDW1 1-305): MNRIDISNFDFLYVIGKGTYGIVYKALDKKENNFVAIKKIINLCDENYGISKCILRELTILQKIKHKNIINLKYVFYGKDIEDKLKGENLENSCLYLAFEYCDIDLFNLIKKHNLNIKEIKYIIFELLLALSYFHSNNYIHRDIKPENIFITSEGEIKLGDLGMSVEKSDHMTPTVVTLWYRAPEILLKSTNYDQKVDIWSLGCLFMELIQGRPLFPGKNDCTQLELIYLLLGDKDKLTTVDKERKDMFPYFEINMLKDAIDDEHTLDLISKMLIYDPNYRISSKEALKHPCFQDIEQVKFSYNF
Calcium-dependent protein kinase 1 (Plasmodium falciparum (isolate 3D7)), sequence (P62344 whole entry, looked up): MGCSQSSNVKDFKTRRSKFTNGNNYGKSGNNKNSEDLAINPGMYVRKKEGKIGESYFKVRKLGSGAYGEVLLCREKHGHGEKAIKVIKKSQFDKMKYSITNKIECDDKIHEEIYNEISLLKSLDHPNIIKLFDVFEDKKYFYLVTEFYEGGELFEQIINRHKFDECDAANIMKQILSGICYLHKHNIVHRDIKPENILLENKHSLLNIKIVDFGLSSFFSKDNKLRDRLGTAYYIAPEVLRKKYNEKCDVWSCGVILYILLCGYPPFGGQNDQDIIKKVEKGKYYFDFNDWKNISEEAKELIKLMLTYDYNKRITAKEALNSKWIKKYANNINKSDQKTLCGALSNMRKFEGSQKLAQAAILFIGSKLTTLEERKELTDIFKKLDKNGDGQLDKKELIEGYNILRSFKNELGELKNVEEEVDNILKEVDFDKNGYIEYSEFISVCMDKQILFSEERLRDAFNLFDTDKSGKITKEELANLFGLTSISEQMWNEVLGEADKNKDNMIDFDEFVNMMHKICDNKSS
Protein kinase 7 (PK7), Plasmodium falciparum 3D7 (PF3D7_0213400), sequence (Q7YTF7 1-343): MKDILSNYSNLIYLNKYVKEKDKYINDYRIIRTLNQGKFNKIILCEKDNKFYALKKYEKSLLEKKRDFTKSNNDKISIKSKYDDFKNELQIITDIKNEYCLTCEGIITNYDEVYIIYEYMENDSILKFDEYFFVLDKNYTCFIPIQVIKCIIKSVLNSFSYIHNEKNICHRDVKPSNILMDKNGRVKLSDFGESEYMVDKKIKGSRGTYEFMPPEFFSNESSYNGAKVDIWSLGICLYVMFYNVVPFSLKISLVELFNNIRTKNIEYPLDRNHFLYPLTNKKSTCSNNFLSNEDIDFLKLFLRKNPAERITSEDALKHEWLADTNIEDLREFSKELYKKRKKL
L-lactate dehydrogenase (Plasmodium falciparum (isolate CDC / Honduras)), sequence (Q27743 whole entry, looked up): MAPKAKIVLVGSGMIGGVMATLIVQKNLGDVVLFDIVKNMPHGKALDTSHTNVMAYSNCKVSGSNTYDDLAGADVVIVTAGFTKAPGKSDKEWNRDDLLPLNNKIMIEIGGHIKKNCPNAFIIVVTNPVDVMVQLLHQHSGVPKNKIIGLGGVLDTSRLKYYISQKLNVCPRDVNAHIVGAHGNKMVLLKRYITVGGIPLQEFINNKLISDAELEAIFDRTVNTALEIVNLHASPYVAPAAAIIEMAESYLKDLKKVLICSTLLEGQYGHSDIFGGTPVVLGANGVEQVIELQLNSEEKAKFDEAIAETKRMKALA

## Cc1ccc(CN2CCN(c3cc4c(cc3Cl)CCN4C(=O)Cc3ccc(Cl)c(NC(=O)Nc4cccc(C#N)c4)c3)CC2)cc1
[1]
  growth inhibition: 29%
[2]
  inhibition: 3%
[3]
  inhibition: 1%
[4]
  growth inhibition: 92% (active)
[5]
  outcome: inactive
[6]
  outcome: inactive
[7]
  outcome: inactive
[8]
  outcome: inactive

## Cc1cc(NN=CC=Cc2ccccc2)c2ccccc2n1
[1]
  growth inhibition: 69% (active)
[2]
  inhibition: 19%
[3]
  inhibition: 1%
[4]
  growth inhibition: 101% (active)
[5]
  outcome: inactive
[6]
  outcome: inactive
[7]
  outcome: inactive
[8]
  outcome: inactive

## O=C(/C=C/c1ccc(Cl)c(Cl)c1)NCCCCCN1CCC(NC(=O)Nc2cccc(Cl)c2)CC1
[1]
  growth inhibition: 13%
[2]
  inhibition: 52% (active)
[3]
  inhibition: -1%
[4]
  growth inhibition: 102% (active)
[5]
  outcome: inactive
[6]
  outcome: inactive
[7]
  outcome: inactive
[8]
  outcome: inactive

## CCCCCc1cc(OC(C)=O)c2c(c1)OC(C)(C)C=C2C1=CCN(Cc2ccccc2)CC1
[1]
  growth inhibition: 88% (active)
[2]
  inhibition: 14%
[3]
  inhibition: -3%
[4]
  growth inhibition: 97% (active)
[5]
  outcome: inactive
[6]
  outcome: inactive
[7]
  outcome: inactive
[8]
  outcome: inactive

## CCCCNC(=O)C(C)NC(=O)c1ccc(O)c(-c2ccc(Cl)c(Cl)c2)c1 (configuration not stated)
[1]
  growth inhibition: 8%
[2]
  inhibition: -5%
[3]
  inhibition: 2%
[4]
  growth inhibition: 98% (active)
[5]
  outcome: inactive
[6]
  outcome: inactive
[7]
  outcome: inactive
[8]
  outcome: inactive

## CN1CCN(CCc2ccc3nc(-c4csc(Cc5cc(Cl)ccc5OCc5ccccc5)n4)[nH]c3c2)CC1
[1]
  growth inhibition: 97% (active)
[2]
  inhibition: 30%
[3]
  inhibition: -1%
[4]
  growth inhibition: 101% (active)
[5]
  outcome: inactive
[6]
  outcome: inactive
[7]
  outcome: inactive
[8]
  outcome: inactive

## CC(C)n1cc2c(ccc3nc(N)nc(N)c32)n1
[1]
  growth inhibition: -2%
[2]
  inhibition: 65% (active)
[3]
  inhibition: 1%
[4]
  growth inhibition: 92% (active)
[5]
  outcome: inactive
[6]
  outcome: inactive
[7]
  outcome: inactive
[8]
  outcome: inactive

## CCN(CCCN1CCCCC1)c1cc(C)nc(Nc2ccc(C)c(Cl)c2)n1
[1]
  growth inhibition: 100% (active)
[2]
  inhibition: 32%
[3]
  inhibition: -7%
[4]
  growth inhibition: 101% (active)
[5]
  outcome: inactive
[6]
  outcome: inactive
[7]
  outcome: inactive
[8]
  outcome: inactive

## c1cc(CN2CCN(c3ccncc3)CC2)cc(-c2ccc(-c3nc4ccccc4[nH]3)cc2)c1
[1]
  growth inhibition: 100% (active)
[2]
  inhibition: 60% (active)
[3]
  inhibition: -11%
[4]
  growth inhibition: 100% (active)
[5]
  outcome: inactive
[6]
  outcome: inactive
[7]
  outcome: inactive
[8]
  outcome: inactive

## c1ccc(CCNCc2ccc(-c3ccc(CNc4ccc5ncccc5c4)cc3)cc2)cc1
[1]
  growth inhibition: 27%
[2]
  inhibition: 36%
[3]
  inhibition: -1%
[4]
  growth inhibition: 96% (active)
[5]
  outcome: inactive
[6]
  outcome: inactive
[7]
  outcome: inactive
[8]
  outcome: inactive

## CC(=O)c1cccc(NC(=O)N2CCCN(CCCCCNC(=O)/C=C/c3ccc(Cl)c(Cl)c3)CC2)c1
[1]
  growth inhibition: 0%
[2]
  inhibition: 13%
[3]
  inhibition: -5%
[4]
  growth inhibition: 93% (active)
[5]
  outcome: inactive
[6]
  outcome: inactive
[7]
  outcome: inactive
[8]
  outcome: inactive

## O=C1CCCN1CCCNCc1ccc(-c2ccc(-c3nc4ccc(F)cc4[nH]3)cc2)cc1
[1]
  growth inhibition: 99% (active)
[2]
  inhibition: 16%
[3]
  inhibition: -3%
[4]
  growth inhibition: 100% (active)
[5]
  outcome: inactive
[6]
  outcome: inactive
[7]
  outcome: inactive
[8]
  outcome: inactive

## COc1ccc2c(NN=Cc3ccccc3Cl)cc(C)nc2c1
[1]
  growth inhibition: 99% (active)
[2]
  inhibition: 5%
[3]
  inhibition: 2%
[4]
  growth inhibition: 101% (active)
[5]
  outcome: inactive
[6]
  outcome: inactive
[7]
  outcome: inactive
[8]
  outcome: inactive

## Nc1ccc2[nH]cc(C3CCN(CC4CCC(NC(=O)/C=C/c5ccc(Cl)c(Cl)c5)CC4)CC3)c2n1 (configuration not stated)
[1]
  growth inhibition: 93% (active)
[2]
  inhibition: 18%
[3]
  inhibition: 1%
[4]
  growth inhibition: 100% (active)
[5]
  outcome: inactive
[6]
  outcome: inactive
[7]
  outcome: inactive
[8]
  outcome: inactive

## Cn1nccc1C(=O)NCCNCc1ccc(-c2ccc(-c3nc4ccccc4[nH]3)s2)cc1
[1]
  growth inhibition: 97% (active)
[2]
  inhibition: 23%
[3]
  inhibition: -9%
[4]
  growth inhibition: 101% (active)
[5]
  outcome: inactive
[6]
  outcome: inactive
[7]
  outcome: inactive
[8]
  outcome: inactive

## Cc1cc(C)c(C(=O)Nc2ccc3nc(C)cc(N)c3c2)c(C)c1
[1]
  growth inhibition: 14%
[2]
  inhibition: 12%
[3]
  inhibition: 4%
[4]
  growth inhibition: 84% (active)
[5]
  outcome: inactive
[6]
  outcome: inactive
[7]
  outcome: inactive
[8]
  outcome: inactive

## CC(C)CN(c1nc(C(=O)NNC(=O)[C@H](CC2CC2)NC(=O)c2cc3cc(OCCN4CCCCC4)ccc3o2)cs1)C1CC1
[1]
  growth inhibition: 98% (active)
[2]
  inhibition: 2%
[3]
  inhibition: -4%
[4]
  growth inhibition: 97% (active)
[5]
  outcome: inactive
[6]
  outcome: inactive
[7]
  outcome: inactive
[8]
  outcome: inactive

## O=C(NCCCCCN1CCC(c2c[nH]c3ccccc23)C1)Nc1ccc(Cl)c(Cl)c1 (configuration not stated)
[1]
  growth inhibition: 19%
[2]
  inhibition: 28%
[3]
  inhibition: 1%
[4]
  growth inhibition: 95% (active)
[5]
  outcome: inactive
[6]
  outcome: inactive
[7]
  outcome: inactive
[8]
  outcome: inactive

## CCOc1ccc2c(NN=Cc3cccc(OC)c3OC)cc(C)nc2c1
[1]
  growth inhibition: 85% (active)
[2]
  inhibition: 4%
[3]
  inhibition: 3%
[4]
  growth inhibition: 102% (active)
[5]
  outcome: inactive
[6]
  outcome: inactive
[7]
  outcome: inactive
[8]
  outcome: inactive
